# Source: PubChem
# BAZ2B inh: qHTS Assay for Inhibitors of BAZ2B; Bromodomain adjacent to zinc finger domain protein 2B (Homo sapiens), Q9UIF8; AlphaScreen BAZ2B-H3K14Ac peptide displacement; Potency, µM (top dose mostly 114 µM), inactives show at the top dose activity change, negative = inhibition, hits mostly inhibitors; 4.4% of 360,000 active; also: % is scaled to controls: 0 for no effect and ±100 for the full control effect; nearly all actives have a fitted effect of over 60% in size
#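 BAZ2B 50 nM plus b-H3(5-23)K14Ac 50 nM, PBS pH 7.4/0.01% Tween-20, 30 min RT; compound added (max 110 uM), 30 min RT; streptavidin donor/Ni-chelate acceptor beads 10 ug/mL final, 20 min dark; AlphaScreen read.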
# HP1b binding inh: HTS for Inhibitors of HP1-beta Chromodomain Interactions with Methylated Histone Tails | AlphaScreen HP1-beta / biotin-H3K9me3 peptide binding | Potency, µM (titrated, usually from 114 µM), without a hit: at the top dose activity change, negative = inhibition, hits mostly inhibitors | 0.56% of 390,000 active | AID 540317, 2011; also: nearly all actives have a fitted effect of over 70% in size
#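 AlphaScreen: HP1-beta (50 nM) preformed 30 min with biotin-H3(1-18)K9me3 peptide (50 nM) in PBS pH 7.4, 0.01% Tween-20. Compound added for 30 min at RT, then streptavidin donor/nickel chelate acceptor beads (10 ug/mL) for 30 min.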
# G9a block: qHTS Assay for Inhibitors of Histone Lysine Methyltransferase G9a. Histone-lysine N-methyltransferase EHMT2 (Homo sapiens), Q96KQ7. G9a H3K9 monomethylation, AlphaScreen, 2 h. Potency, µM (series often up to 102 µM), inactives show at the highest dose activity, negative = inhibition, usual class: inhibitors. 8.8% of 350,000 active. AID 504332, 2011; also: % is scaled to controls: 0 for no effect and ±100 for the full control effect; nearly all actives have a fitted effect of over 75% in size
#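 G9a (20 nM) preincubated 15 min RT with compounds, then 500 nM biotinylated H3K9 peptide and 20 uM SAM added; 2 h RT reaction. Monomethyl-H3K9 product detected by AlphaScreen with anti-H3K9me1 antibody, streptavidin donor and anti-rabbit IgG acceptor beads.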
# JMJD2A Tudor inh: qHTS Assay for Inhibitors of JMJD2A-Tudor Domain; AlphaScreen JMJD2A-Tudor / H3K4me3 peptide binding; Potency, µM (highest dose often 114 µM), without a hit: at the top dose activity change, negative = inhibition, usual class: inhibitors; 4.4% of 390,000 active; AID 504339, 2011; also: % is scaled to controls: 0 for no effect and ±100 for the full control effect; nearly all actives have a fitted effect of over 50% in size
# Target sequence (O75164 whole entry, looked up, the tested form may be a part): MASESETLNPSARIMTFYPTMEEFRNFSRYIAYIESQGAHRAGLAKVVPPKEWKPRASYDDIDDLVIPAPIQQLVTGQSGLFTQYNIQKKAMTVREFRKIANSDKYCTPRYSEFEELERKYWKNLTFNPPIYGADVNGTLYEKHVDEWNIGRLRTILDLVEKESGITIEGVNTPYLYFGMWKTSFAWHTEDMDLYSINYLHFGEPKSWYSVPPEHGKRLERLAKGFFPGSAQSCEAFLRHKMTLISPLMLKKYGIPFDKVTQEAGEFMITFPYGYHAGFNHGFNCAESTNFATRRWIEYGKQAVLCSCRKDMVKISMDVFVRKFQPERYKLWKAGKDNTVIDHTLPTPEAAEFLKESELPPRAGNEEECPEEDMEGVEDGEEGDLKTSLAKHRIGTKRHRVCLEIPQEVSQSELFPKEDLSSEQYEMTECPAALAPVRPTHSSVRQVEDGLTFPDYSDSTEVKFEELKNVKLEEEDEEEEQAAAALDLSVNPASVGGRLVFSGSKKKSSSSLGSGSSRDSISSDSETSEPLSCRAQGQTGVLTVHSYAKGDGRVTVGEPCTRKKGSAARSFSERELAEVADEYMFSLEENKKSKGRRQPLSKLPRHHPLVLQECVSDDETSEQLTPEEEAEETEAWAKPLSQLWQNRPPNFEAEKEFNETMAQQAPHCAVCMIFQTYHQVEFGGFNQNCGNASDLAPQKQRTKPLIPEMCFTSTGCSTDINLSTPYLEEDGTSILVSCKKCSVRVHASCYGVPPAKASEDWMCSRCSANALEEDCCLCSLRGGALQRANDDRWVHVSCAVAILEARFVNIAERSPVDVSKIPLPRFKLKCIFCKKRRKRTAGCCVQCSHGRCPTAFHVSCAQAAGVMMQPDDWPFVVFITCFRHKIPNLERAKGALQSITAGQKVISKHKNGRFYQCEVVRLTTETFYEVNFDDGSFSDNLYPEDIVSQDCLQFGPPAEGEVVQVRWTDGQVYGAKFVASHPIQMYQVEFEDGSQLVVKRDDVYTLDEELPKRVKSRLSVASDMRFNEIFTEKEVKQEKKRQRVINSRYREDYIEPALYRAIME
# PLK1 PBD block: qHTS for Inhibitors of PLK1-PDB (polo-like kinase 1 - polo-box domain): Primary Screen; AID 720504, 2013; Potency, µM, for the others: max response, negative = inhibition, most hits filed as inhibitors; Serine/threonine-protein kinase PLK1 (Homo sapiens), P53350; Plk1 PBD binding of FITC phosphopeptide, fluorescence polarization; 2.8% of 360,000 active; also: series mostly up to about 57 µM; % is scaled to controls: 0 for no effect and ±100 for the full control effect; nearly all actives have a fitted effect of over 65% in size
# Sfp inh: qHTS Assay for Inhibitors of Bacillus subtilis Sfp phosphopantetheinyl transferase (PPTase). 3.5% of 310,000 active. Potency, µM, for the others: largest response in the series, negative = inhibition, actives largely listed as inhibitors. AID 1490, 2009. Biochemical Sfp PPTase activity, qHTS;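 also: the enzyme is Sfp with the accession as filed and its product quenches rhodamine fluorescence; 0% = enzyme reaction without inhibitor and -100% = no enzyme wells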
#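 Compounds were incubated with enzyme (final 15 nM) for 15 min at room temperature before substrate addition started the reaction. Fluorescence at 525 nm excitation, 598 nm emission was recorded immediately and after 30 minutes.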
# * = called active by the depositor; ? = inconclusive; nt = not tested or not shown; [ ] = dose if it differs, or a comment. In the library only some 12% were active in any assay of this set; here they are far more common. Calls follow the shape of the dose curve; as a rule, active = well fitted curve in the direction sought with a large enough effect; inconclusive = small, poorly fitted or top-dose-only effect, or another doubt; inactive = no such curve, though single readings can be large; an effect the other way counts as inactive or inconclusive. Potency is read from the fitted curve at half-maximal effect.
SMILES,BAZ2B inh,HP1b binding inh,G9a block,JMJD2A Tudor inh,PLK1 PBD block,Sfp inh
COC(=O)CN1C(=O)[C@H]2[C@@H](c3ccc(C)o3)N3C(=O)CN(Cc4ccccc4)C(=O)[C@@]3(Cc3ccccc3)[C@H]2C1=O,-4%,18%,-21%,-16%,-20%,?
CCCN(CCC)S(=O)(=O)c1ccc(C(=O)Nc2nnc(CSC)o2)cc1,?,-9%,-31%,50µM*,?,20%
Cn1c(=O)c2c(-c3ccc(Cl)cc3)n(Cc3ccccc3)cc2n(C)c1=O,-21%,28%,6%[59 µM],-18%,nt,nt
CCN(CC)CCN(C(=O)C1=COCCO1)c1nc2c(OC)ccc(OC)c2s1,-21%,17%,45µM*,-17%,0%,-13%
O=C(Nc1nc(-c2cccs2)cs1)C1CC(=O)N(c2ccc3c(c2)OCCO3)C1 (stereo not given),nt,3%,nt,-18%,nt,nt
COc1ccc(Cl)cc1C(=O)CSc1nc(N)cc(N)n1,5%,24%,50µM*,?,?,-21%
CC(NC(=O)[C@@H](C)NC(=O)[C@@H]1Cc2ccccc2CN1C(=O)OC(C)(C)C)c1ccccc1 (stereo not given in full),3%,35%,-44%,-20%,-2%,7%
CCc1ccc2c(CN3CCc4cc(OC)c(OC)cc4C3)cc(=O)oc2c1,-37%,33%,8.9µM*,-16%,4%,-6%
Nc1nc(SCC(=O)N2CCOCC2)n[nH]1,-18%,4%,12%[59 µM],3%[11.4 µM],-27%,-1%
O=C(NCc1ccccc1)c1nc(-c2ccc(Cl)cc2)n2c1CCCCC2,13µM*,-5%,14µM*,22µM*,nt,nt
COc1ccccc1CNc1cc(-c2ccoc2)ncn1,nt,nt,1%[0.501 µM],nt,nt,28µM*
COc1cc(C)c2c(=O)cc(-c3ccccc3)oc2c1,nt,nt,nt,nt,nt,-34%
Cc1cccc(-n2nc(C)c3c2NC2=C(C(=O)CCC2)C3c2ccccn2)c1 (stereo not given),-27%,5%,35µM*,?,-5%,2%
Cc1ccc2nc(-c3ccc(C)o3)c(Nc3ccccc3)n2c1,nt,1%,nt,-31%,nt,nt
CC(N)(C(=O)O)c1ccc(S(=O)(=O)O)cc1 (stereo not given),nt,nt,18%[59 µM],nt,nt,50µM*
Cc1ccccc1C(=O)c1cccn1CC(=O)NCc1cccc(Cl)c1,-26%,30%,18%,-24%,?,7%
CCOc1cccc(/C(O)=C2/C(=O)C(=O)N(CCN3CCOCC3)C2c2ccncc2)c1 (stereo not given),?,nt,nt,nt,nt,-14%
CCc1ccc(/C=C2/C(=O)N(C)C(=S)N2CC(=O)OC)s1,-22%,21%,35µM*,-20%,?,-19%
S=C1NC2=C(CCCC2=C2SCCCS2)C(c2ccccc2)N1 (stereo not given),?,17%,0.79µM*,-2%[11.4 µM],-25%,-12%
CCc1ccccc1NC(=O)C(=O)NCCCN1CCOCC1,2%,31%,-41%[59 µM],-10%,nt,nt
O=C(NCCCN1CCCC1=O)c1ccc2c(=O)n(Cc3ccco3)c(=S)[nH]c2c1,5%,-19%,10µM*,?,4.7µM*,35µM*
CSc1nc(O)c(C(c2ccc(F)cc2)c2c(O)nc(SC)[nH]c2=O)c(=O)[nH]1,nt,52%,nt,-3%,?,nt
CN1CCCc2cc(C=O)ccc21,9%,28%,-49%[59 µM],-10%,?,-13%
CN(C)S(=O)(=O)c1ccc(Cl)c(NC(=O)CN2CCc3ccccc3C2)c1,-39%,55%,45µM*,-14%,-4%,1%
Cc1[nH]c2ccccc2c1/C=N/NC(=O)c1ccccc1,-5%,36%,15%,-13%,2%,-3%
SMILES,BAZ2B inh,HP1b binding inh,G9a block,JMJD2A Tudor inh,PLK1 PBD block,Sfp inh
COc1ccc(NC(=O)CN2C(=O)CSC(C)C2=O)cc1 (stereo not given),-19%,-15%,-2%,?,21µM*,23%
COc1ccc(CNc2ncnc3ccc(-c4c(C)noc4C)cc23)c(OC)c1,nt,nt,8%[0.501 µM],nt,nt,-5%
CC(C)(C)C1CCc2onc(C(=O)Nc3sc4c(c3C#N)CCCC4)c2C1 (stereo not given),-18%,-18%,2.8µM*,-26%,nt,nt
O=C(/C=C/c1ccc(Cl)cc1)c1cccnc1,-8%,24%,45µM*,-8%,?,?
O=C(N/N=C/c1ccccn1)c1ccc(Cl)cc1,1%,24%,?,-28%,-2%,32µM*
CCN(CC)C(=O)CSc1nc2sc3c(c2c(=O)n1CCOC)CCC3,-11%,22%,nt,-23%,-9%,3%
O=C(COC(=O)c1ccc(Br)o1)Nc1cccc(S(=O)(=O)N2CCOCC2)c1,nt,15%,nt,-14%,-2%,nt
CC(C)(NC(=O)c1cc(Cl)c2ccccc2c1O)C(=O)O,-21%,30%,32µM*,-15%,-13%,17%
CC1=C(C(=O)Nc2cccc(C(F)(F)F)c2)C2(CCCCCC2)OC1=O,4%,16%,5%[59 µM],17%,nt,nt
COc1cc(/C=N/N2C(C)CCCC2C)cc(Br)c1O (stereo not given),nt,-16%,?,-31%,4%,?
O=C(NCC(c1ccco1)S(=O)(=O)c1cccs1)c1ccccc1F (stereo not given),2%,-3%,8%[59 µM],0%,nt,nt
COc1ccc(S(=O)(=O)c2c(Nc3ccc(C)cc3)sc(C(=O)c3ccc4c(c3)OCO4)c2N)cc1,-16%,22%[57 µM],-33%[59 µM],-17%,nt,nt
COc1cc(NS(=O)(=O)c2cc(Br)cc3c2N(C(=O)C2CC2)CC3)cc(OC)c1,9%,48%,-23%[59 µM],-15%,nt,nt
Fc1cccc(Nc2nc(N3CCOCC3)nc(N3CCOCC3)n2)c1,-10%,20%,12%,-11%,3%,5%
COC(=O)C1=C(C)N(c2ccc(C(=O)OC)cc2)C(=O)C1,1%,10%,-27%[12.7 µM],-18%,-10%,-2%
O=C(O)Cn1c(=O)c2c3c(sc2n(Cc2ccc(Cl)cc2Cl)c1=O)CCCC3,-9%,19%,?,-14%,?,-1%
NC(=S)NNC(=O)[C@@H]1CCCC[C@@H]1C(=O)O,-6%,-21%,45µM*,?,21µM*,?
Cc1c(Cl)cccc1NC(=O)C1NC(=O)CC1c1ccccc1 (stereo not given),4%,29%,17%,-6%,-13%,5%
